# Data from PubChem BioAssay (Tox21).
# Records with an inconclusive call do not appear. Unmarked numbers belong to inactive results. Calls of active or inactive are those of the source. Calls come from the whole dose curve; as a rule, active = well fitted inhibition curve with a large enough effect in the signal ratio in the repeat runs (not every such curve was filed as active); inconclusive = weak or mixed curves, or effect the other way; inactive = no such curve, though single readings can be large or run the other way; the % refers to the signal ratio.
# Target: Bile acid receptor (Homo sapiens) (UniProt Q96RI1)
# Sequence (Q96RI1 whole entry, looked up): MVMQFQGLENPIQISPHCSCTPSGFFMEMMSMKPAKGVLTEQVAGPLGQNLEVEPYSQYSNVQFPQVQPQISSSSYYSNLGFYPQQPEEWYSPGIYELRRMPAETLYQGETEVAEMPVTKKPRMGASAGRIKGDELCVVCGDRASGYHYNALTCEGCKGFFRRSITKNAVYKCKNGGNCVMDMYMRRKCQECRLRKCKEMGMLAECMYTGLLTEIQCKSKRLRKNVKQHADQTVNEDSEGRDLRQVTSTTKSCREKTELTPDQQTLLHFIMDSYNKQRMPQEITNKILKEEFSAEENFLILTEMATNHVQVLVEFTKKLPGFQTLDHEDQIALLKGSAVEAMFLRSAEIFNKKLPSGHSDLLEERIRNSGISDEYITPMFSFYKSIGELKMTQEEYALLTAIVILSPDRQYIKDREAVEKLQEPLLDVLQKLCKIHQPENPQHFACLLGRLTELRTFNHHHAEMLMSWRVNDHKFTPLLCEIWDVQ
# Assay: qHTS assay to identify small molecule antagonists of the farnesoid-X-receptor (FXR) signaling pathway (AID 743217)
# Details: HEK293T FXR-UAS-bla, beta-lactamase ratio, CDCA-stimulated, 16 h; series mostly up to 62.6 µM; activity change, negative = inhibition: at the top concentration
# Method in brief: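 In this cell-based antagonist screen, inhibition of CDCA-driven (50 uM final) UAS-beta-lactamase expression in HEK 293T cells was measured by FRET fluorescence following 16 h compound exposure at 37 °C.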
# % is set by controls: 0 for no effect and ±100 for the full control effect; potency is the fitted concentration of half-maximal effect.
SMILES,"activity change, negative = inhibition",Potency
CCC(C)n1c(=O)[nH]c(C)c(Br)c1=O (stereo not drawn),10.1%,–
CCOP(=S)(OCC)Oc1cc(-c2ccccc2)on1,-23.1%,–
O=C(Cc1ccccc1)OCc1ccccc1,4.5% [at 81.1 µM],–
O=NN1CCN(N=O)CC1,5.94%,–
CCCCc1ccc(O)cc1,7.16%,–
CN1C(=S)CN=C(c2ccccc2)c2cc(Cl)ccc21,3.74%,–
C1CCC(C2CCCCC2)CC1,2.82%,–
CC(CC(C#N)(c1ccccc1)c1ccccc1)N(C)C (stereo not drawn),-13.4% [at 81.1 µM],–
Nc1c(Br)cc([N+](=O)[O-])cc1[N+](=O)[O-],7.08% [at 81.1 µM],–
CNC(=O)Oc1ccccc1C1OCCO1,4.46%,–
O=[N+]([O-])c1ccc2c3c(cccc13)CC2,1.98%,–
CC(COc1ccc(Oc2ccccc2)cc1)Oc1ccccn1 (stereo not drawn),-4.47%,–
CCNc1nc(NC(C)C)nc(OC)n1,0.0268%,–
N#CC(CCc1ccc(Cl)cc1)(Cn1cncn1)c1ccccc1 (stereo not drawn),-10.6%,–
CCCCOC(=O)c1ccccc1C(=O)O,1.03%,–
O=C(Nc1ccccc1)N(Cc1ccc(Cl)cc1)C1CCCC1,–,54.9 µM (active)
CCCCOP(=O)(O)OCCCC,5.7%,–
CNC(=O)Oc1ccc(N(C)C)c(C)c1,0.707%,–
